Screens as filed in PubChem BioAssay.
Only some compounds are listed: those with a hit (about 1.7% of all), similar ones and a draw of the others.
CHT allo act – CHT positive allosteric modulators, primary screen, cell-based, membrane potential dye, choline EC20; CHT-expressing cells; active compounds read high; LV-AA mutant CHT in HEK293 cells; 0.49% of 310,000 active; High affinity choline transporter 1 (Homo sapiens), Q9GZV3; B-score at 10 µM;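 active means initial fluorescence not abnormally high and integrated response B-score, plate-corrected, over 3 SD above library mean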
H9c2 TAG inh – inhibitors of triacylglycerol accumulation, primary screen, cell-based, uHTS, fluorescence, H9c2. H9c2 cells, Nile Red lipid (TAG) fluorescence; cells loaded with 200 µM oleic acid. inhibition, % at 12.5 µM. 0.66% of 230,000 active. AID 651582, 2012;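 active means pattern-corrected inhibition of lipid staining of at least 50% with the nuclear-stain viability signal not falling by more than 50%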
MIN6 prolif-1 – inducers of MIN6 beta-cell proliferation, primary screen, ATP luminescence, uHTS. MIN6 cells proliferation, ATPlite luminescence, 48 h; cells starved in 0.2% serum; 100% = growth in 10% serum. 0.29% of 330,000 active. proliferation, % at 10 µM;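 active means compounds whose signal lies at least 3.5 SD above the mean of all wells on their plate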
CHT inh – inhibitors of human choline transporter CHT; CHT-expressing cells, membrane potential dye, choline response; active compounds read low; 0.86% of 310,000 active; High affinity choline transporter 1 (Homo sapiens), Q9GZV3; B-score at 10 µM;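 active means B-score over 3 SD under the library average, and starting fluorescence ratio not unusually high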;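 further: choline stimulus applied at its EC90 after an EC20 pre-addition; B-score computed on integrated fluorescence ratio after choline addition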
MIN6 prolif-2 – inducers of beta-cell proliferation in MIN6, confirmation, MIN6 cells, mouse; shares compounds with MIN6 prolif-1; 920 tested, under 10 active; ATPlite luminescence, 48 h; cells kept in 0.2% serum; scaled between 0.2% and 10% serum; proliferation increase, % at 50 µM;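 active means proliferation increase above 40% at any of the four tested concentrations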
Large screens that a line does not name were inactive (follow-up assays come after a bar, where shown).

CP(C)(=O)CCP(=O)(c1ccccc1)c1ccccc1	none (no result: H9c2 TAG inh)
CCN(CC)c1ccc(-c2nnc(SCC(=O)N(CCOC)c3c(N)n(CC(C)C)c(=O)[nH]c3=O)o2)cc1	none
Cc1ccc(C2=CC(c3ccccc3)n3ncnc3N2)cc1 (centres undefined)	MIN6 prolif-1 12 | MIN6 prolif-2 inactive
COc1cccc2sc(Nc3nc(-c4ccncc4)cs3)nc12	H9c2 TAG inh 57
C#CCOCCOCCOCCNc1nc(N2CCN(C(=O)CCCCCCCCCCNC(=O)[C@H](CCCCN)n3cc(C)nn3)CC2)nc(N2CCN(C(=O)CCCCCCCCCCNC(=O)[C@@H]([C@H](C)CC)n3cc(CCCCCN)nn3)CC2)n1	H9c2 TAG inh 75
C=CCOC(=O)/C=C/C(=O)NC(N)=O	MIN6 prolif-1 11 (no result: H9c2 TAG inh)
CCC(=O)Nc1nc(=S)ss1	none
Nc1nc(CCl)nc(Nc2ccc3ccccc3c2)n1	H9c2 TAG inh 79 (no result: CHT allo act, MIN6 prolif-1, CHT inh)
Cc1ccc(C)c(S(=O)(=O)NC2CCS(=O)(=O)C2)c1 (centres undefined)	MIN6 prolif-1 12 | MIN6 prolif-2 inactive
CSc1ccccc1CNc1nc(NCC2CC2)nc2ccsc12	none (no result: CHT allo act, MIN6 prolif-1, CHT inh)
Cc1ccc(NC(=O)CCn2ccc([N+](=O)[O-])n2)nc1	none
Cc1cc(/C=N\NC(=O)CC(=O)NC2CCCCC2)c(C)n1-c1ccc(Cl)c(Cl)c1	none (no result: H9c2 TAG inh)
CCNC(=O)C1(C)CCCN(Cc2noc(-c3c(C)noc3C)n2)C1 (centres undefined)	none (no result: CHT allo act, MIN6 prolif-1, CHT inh)
Cc1ccc(C(C)C)cc1OCC(=O)Nc1ccc(N2CCCCC2)cc1	none
CCCCN1C2=C(C(=O)CC(C)(C)C2)C(c2ccccc2)C2=C1c1ccccc1C2=O (centres undefined)	MIN6 prolif-1 8.2 | MIN6 prolif-2 inactive
O=C(c1cccc([N+](=O)[O-])c1)N1CCCC(C(=O)N2CCc3ccccc3C2)C1 (centres undefined)	MIN6 prolif-1 6.0 (no result: H9c2 TAG inh) | MIN6 prolif-2 inactive
CCOc1ccc2nc(SCC(=O)N3CCCCCC3)c(C#N)cc2c1	MIN6 prolif-1 5.3 | MIN6 prolif-2 inactive
Cc1nc(Nc2cccc(C(C)O)c2)c2nnn(Cc3ccccc3F)c2n1 (centres undefined)	none
CCCc1nc2ccccc2c(C(=O)OCC(=O)NCc2ccc3c(c2)OCO3)c1CC	none
COc1ccc(C2=Nn3c(nnc3-c3ccncc3)SC2)cc1	MIN6 prolif-1 14 | MIN6 prolif-2 inactive
O=C(Oc1coc(CSc2ncccn2)cc1=O)c1ccccc1[N+](=O)[O-]	none
Cc1ccc2nc(N(CCCN(C)C)C(=O)c3ccc(S(=O)(=O)N4CCc5ccccc5C4)cc3)sc2c1	H9c2 TAG inh 69
Nc1cc(C(Cl)=C(Cl)Cl)c(S(N)(=O)=O)cc1S(N)(=O)=O	none
Fc1ccccc1Cc1noc(CN2CCC(OCc3cccnc3)CC2)n1	MIN6 prolif-1 7.7 (no result: H9c2 TAG inh) | MIN6 prolif-2 inactive
Cc1ccc(OCCN2C(=O)NC3(CCc4ccccc4C3)C2=O)cc1 (centres undefined)	MIN6 prolif-1 7.2 | MIN6 prolif-2 inactive
O=C1C=CC(=O)c2c(O)c(N3CCN(CCO)CC3)c(Cl)c(O)c21	H9c2 TAG inh 100 (no result: CHT allo act, MIN6 prolif-1, CHT inh)
COc1ccc(/C=N\NC(=O)CNC(=O)C2COc3ccccc3O2)cc1[N+](=O)[O-] (centres undefined)	MIN6 prolif-1 14 (no result: H9c2 TAG inh) | MIN6 prolif-2 inactive
C[C@H](CO)N1C[C@H](C)[C@@H](CN(C)C(=O)C2CCCCC2)OCc2cn(nn2)CCCC1=O	none (no result: CHT allo act, MIN6 prolif-1, CHT inh)
CCN(CC)CCP(=O)(c1ccccc1)c1ccccc1	MIN6 prolif-1 4.6 (no result: H9c2 TAG inh) | MIN6 prolif-2 inactive
O=C(CSc1ccccc1F)NC(=O)NC1CCCC1	none (no result: CHT allo act, MIN6 prolif-1, CHT inh)
CCCCOCCCn1c(-c2ccco2)nc2nc3ccccc3nc21	MIN6 prolif-1 7.8 (no result: H9c2 TAG inh) | MIN6 prolif-2 inactive
CCOC(=O)c1cnc2ccc(C(=O)OC)cc2c1Nc1ccc2c(c1)OCCO2	none (no result: H9c2 TAG inh)
COc1ccc(OC)c(C2=Nn3c(nnc3C3CCCCC3)SC2)c1	MIN6 prolif-1 9.3 | MIN6 prolif-2 inactive
CCc1cc(C(=O)N2CCCC(CCC(=O)NCc3cccc(OC)c3)C2)no1 (centres undefined)	none
CC(C)C(=O)NC(c1ccco1)c1ccc2cccnc2c1O (centres undefined)	H9c2 TAG inh 72
